Results: ChEMBL document CHEMBL1157539, “Thousands of chemical starting points for antimalarial lead identification” (Nature, 2010)

System: Plasmodium falciparum
Assay: GSK_TCMDC: Inhibition of Plasmodium falciparum 3D7 in whole red blood cells, using parasite LDH activity as an index of growth. Test compounds present at 2uM
Format: functional

With `COc1ccc2nccc([C@@H](O)CN3CCC(NCc4cc5ccc(Cl)cc5[nH]4)CC3)c2c1.O=C(O)C(=O)O` as the compound, how does the Inhibition read?
The Inhibition was 99%.

Which Inhibition does the source give for `Cc1cccc2nc(-c3cccc(-c4ccc(NC(=O)NC(C)C)cc4)c3)[nH]c12` here?
Its Inhibition is 98%.

Which Inhibition does the source give for `c1ccc(OCCCCN2CCCCC2)cc1` here?
The Inhibition was 95%.

With `COc1ccc2nccc([C@@H](O)CN3CCC(NCc4cc5cccc(O)c5c(=O)[nH]4)CC3)c2c1.Cl` as the compound, how does the Inhibition read?
The Inhibition was 99%.

For `Cc1nc2ccc3ccc(CNc4ccc5c(c4)CN([C@H](CCC(=O)O)C(=O)O)C5=O)cc3c2c(=O)[nH]1`, which Inhibition is on record?
The Inhibition was 87%.

For `CCCCCCSc1nnc(COc2cccc3ccccc23)n1-c1ccc(OC)cc1`, which Inhibition is on record?
Its Inhibition is 99%.

System: Plasmodium falciparum
Assay: GSK_TCMDC: Inhibition of Plasmodium falciparum Dd2 in whole red blood cells, using parasite LDH activity as an index of growth. Test compounds present at 2uM
Format: functional

How did the Inhibition turn out when `COc1cc2nc(N3CCC(CNC(=O)c4ccc(OC(F)(F)F)cc4)CC3)nc(N)c2cc1OC.O=C(O)C(F)(F)F` was run?
Its Inhibition is 98%.

Which Inhibition does the source give for `CCOC(=O)NC1=NC(=N)N(OCc2ccc(Cl)c(Cl)c2)C(C)(C)N1` here?
Its Inhibition is 90%.

`CCOc1ccc(Br)cc1/C=C/C(=O)Nc1ccc2c(c1)CN(C)CCC2.O=C(O)C(F)(F)F` was tested. Which Inhibition did it give?
The Inhibition was 37%.

For `COc1ccc(Cl)cc1NC(=O)Nc1ccc2c(c1)CCN(C1CCC1)CC2.Cl`, which Inhibition is on record?
Its Inhibition is 19%.

`CN(C)C(=S)N/N=C1/C(=O)Nc2ccc(OC(F)(F)F)cc21` was tested. Which Inhibition did it give?
The Inhibition was 52%.

`CCNc1cc(C(=O)N[C@@H](Cc2ccccc2)[C@H](O)CNC(C)CC(C)C)c(F)c(N2CCCCS2(=O)=O)c1.O=CO` (stereo partly specified) was tested. Which Inhibition did it give?
Its Inhibition is 66%.

For `Cl.O=C(Nc1cccc(Cl)c1)OC1CCCN2CCCCC12` (stereo unspecified), which Inhibition is on record?
The Inhibition was 0%.

With `COc1ccc(NC(=O)Nc2ccc(-c3ccccc3)cc2)cc1Cn1nc(Cl)c(N2CCCNCC2)cc1=O.O=C(O)C(F)(F)F` as the compound, how does the Inhibition read?
Its Inhibition is 84%.

`CC(C)CCN1CCC(Oc2ccc(NC(=O)c3ccc4ncccc4c3)cc2Cl)C1.O=C(O)C(F)(F)F` (stereo unspecified) was tested. Which Inhibition did it give?
The Inhibition was 14%.

With `CCOC(=O)C(=CNc1ccc(Cc2cnc(N)nc2N)cc1CC)C(=O)OCC` as the compound, how does the Inhibition read?
The Inhibition was 7%.

With `Cl.c1ccc2c(c1)ncn2-c1ccnc(Nc2ccncc2)n1` as the compound, how does the Inhibition read?
Its Inhibition is 80%.

With `O=C(O)C(F)(F)F.c1ccc(CNCc2ccc(-c3ccc(-c4nc5ccccc5[nH]4)cc3)cc2)cc1` as the compound, how does the Inhibition read?
Its Inhibition is 93%.

How did the Inhibition turn out when `FC(F)(F)c1ccc2[nH]c(-c3ccc(-c4ccc(CNCC5CCCO5)cc4)s3)nc2c1.O=C(O)C(F)(F)F` (stereo unspecified) was run?
The Inhibition was 98%.

`CC1CN(c2cc(=O)n(Cc3ccc(NC(=O)Nc4ccc(-c5ccccc5)cc4)cc3)cn2)CC(C)N1.O=C(O)C(F)(F)F` (stereo unspecified) was tested. Which Inhibition did it give?
The Inhibition was 20%.

`Cl.O=C(N[C@@H](Cc1cc(F)cc(F)c1)[C@H](O)CNCc1cccc(C(F)(F)F)c1)c1cc(C2CCCC2)cc(N2CCCC2=O)c1` was tested. Which Inhibition did it give?
Its Inhibition is 45%.

How did the Inhibition turn out when `CC1(C)NC(N)=NC(=N)N1OCc1ccc2ccccc2c1CON1C(=N)N=C(N)NC1(C)C` was run?
The Inhibition was 12%.

`COc1cc(C)nc2ccc(NC(=O)Nc3ccccc3[N+](=O)[O-])cc12` was tested. Which Inhibition did it give?
Its Inhibition is 58%.

Which Inhibition does the source give for `Cc1cc(CN2CC[C@H](NC(=O)c3ccc(Cl)c(Cl)c3)C2)ccc1OCCN1CCCC1.O=C(O)C(F)(F)F` here?
Its Inhibition is 92%.

How did the Inhibition turn out when `O=C(Nc1ccc(Cn2ncc(N3CCCNCC3)c(Cl)c2=O)cc1)Nc1cccc(C(F)(F)F)c1.O=C(O)C(F)(F)F` was run?
Its Inhibition is 30%.

With `Oc1cc(Nc2ccnc3cc(I)ccc23)ccc1F` as the compound, how does the Inhibition read?
The Inhibition was 99%.

Which Inhibition does the source give for `CN1CCN(CCCN(Cc2ccc(-c3cccc(CNCc4ccc5c(c4)OCO5)c3)cc2)C(=O)NC2CCCCC2)CC1.O=C(O)C(F)(F)F` here?
The Inhibition was 92%.

For `CCOc1cc(C)ccc1N1CCN(CCN2CCC(NC(=O)c3ccc(-c4ccc(C#N)cc4)cc3)CC2)CC1`, which Inhibition is on record?
Its Inhibition is 3%.

With `CC(C)N1CCN(C(=O)c2ccc(CN(C)CCCN3CCN(c4cccc(Cl)c4Cl)CC3)s2)CC1.Cl` as the compound, how does the Inhibition read?
The Inhibition was 35%.

`Cc1[nH]c(C)c(-c2ccc(-c3ccc(Cl)cc3)cc2)c(=O)c1Cl` was tested. Which Inhibition did it give?
The Inhibition was 96%.

How did the Inhibition turn out when `O=C(O)C(F)(F)F.OCCN1CCN(Cc2ccc(-c3ccc(-c4nc5cc(C(F)(F)F)ccc5[nH]4)s3)cc2)CC1` was run?
The Inhibition was 99%.

Which Inhibition does the source give for `OC(CNc1ccnc(Nc2cccc(Cl)c2)n1)c1cccc(F)c1` (stereo unspecified) here?
Its Inhibition is 29%.

Which Inhibition does the source give for `CC[C@H](NC(=O)c1ccc(NC(=O)OC(C)(C)C)cc1)C(=O)N[C@@H](CO)C(=O)NCCCCc1ccccc1` here?
Its Inhibition is 94%.

Which Inhibition does the source give for `CC1CCC(C[C@@H](C(=O)N[C@@H](CCC(=O)N2CCCCC2)C(=O)Nc2nccs2)[C@H](C(C)C)N(O)C=O)CC1` (stereo partly specified) here?
Its Inhibition is 70%.

How did the Inhibition turn out when `O=C(Nc1ccc(C(F)(F)F)cc1)NC1CCN(c2ccnc3ccccc23)C1.O=C(O)C(F)(F)F` (stereo unspecified) was run?
The Inhibition was 89%.

For `CCCCNC(=O)[C@H](CC1CCCCC1)NC(=O)c1ccc(O)c(-c2ccc(Cl)c(Cl)c2)c1`, which Inhibition is on record?
The Inhibition was 99%.

For `COc1cc(-c2nc3c4ccccc4c4ccccc4c3[nH]2)cc(OC)c1OC`, which Inhibition is on record?
Its Inhibition is 10%.

Which Inhibition does the source give for `CCN1CCC(N(Cc2ccc(-c3ccc(C(F)(F)F)cc3)cc2)C(=O)Cn2c(CCc3cccc(F)c3F)nc(=O)c3ccccc32)CC1.O=C(O)C(O)C(O)C(=O)O` here?
The Inhibition was 95%.

With `COc1ccc(-c2c(C(F)(F)F)nn(C)c2NC(=O)Nc2ccc(F)cc2F)cc1` as the compound, how does the Inhibition read?
Its Inhibition is 99%.

`CC(C)CC(=O)Nc1cc(=O)[nH]c2nc(-c3ccccc3)nn12` was tested. Which Inhibition did it give?
The Inhibition was 85%.

`COc1ccc2nccc([C@@H](O)CN3CCC(NCc4cc5ccc(Cl)cc5[nH]4)CC3)c2c1.O=C(O)C(=O)O` was tested. Which Inhibition did it give?
Its Inhibition is 61%.

For `Cc1cccc2nc(-c3cccc(-c4ccc(NC(=O)NC(C)C)cc4)c3)[nH]c12`, which Inhibition is on record?
The Inhibition was 44%.

With `c1ccc(OCCCCN2CCCCC2)cc1` as the compound, how does the Inhibition read?
Its Inhibition is 1%.

`COc1ccc2nccc([C@@H](O)CN3CCC(NCc4cc5cccc(O)c5c(=O)[nH]4)CC3)c2c1.Cl` was tested. Which Inhibition did it give?
Its Inhibition is 66%.

How did the Inhibition turn out when `Cc1nc2ccc3ccc(CNc4ccc5c(c4)CN([C@H](CCC(=O)O)C(=O)O)C5=O)cc3c2c(=O)[nH]1` was run?
Its Inhibition is 90%.

With `CCCCCCSc1nnc(COc2cccc3ccccc23)n1-c1ccc(OC)cc1` as the compound, how does the Inhibition read?
The Inhibition was 100%.
